NPR1 activator: GC-A (human) enzyme activation; P16066; HEK293 GC-A cells, cGMP TR-FRET, EC30 ANP; 0% at EC30 ANP, 100% saturating ANP; activation, % at 10 µM; 370,000 tested, 0.14% active; AID 1671463; in the data active = activation above about 40%
Target sequence (P16066 whole entry, looked up): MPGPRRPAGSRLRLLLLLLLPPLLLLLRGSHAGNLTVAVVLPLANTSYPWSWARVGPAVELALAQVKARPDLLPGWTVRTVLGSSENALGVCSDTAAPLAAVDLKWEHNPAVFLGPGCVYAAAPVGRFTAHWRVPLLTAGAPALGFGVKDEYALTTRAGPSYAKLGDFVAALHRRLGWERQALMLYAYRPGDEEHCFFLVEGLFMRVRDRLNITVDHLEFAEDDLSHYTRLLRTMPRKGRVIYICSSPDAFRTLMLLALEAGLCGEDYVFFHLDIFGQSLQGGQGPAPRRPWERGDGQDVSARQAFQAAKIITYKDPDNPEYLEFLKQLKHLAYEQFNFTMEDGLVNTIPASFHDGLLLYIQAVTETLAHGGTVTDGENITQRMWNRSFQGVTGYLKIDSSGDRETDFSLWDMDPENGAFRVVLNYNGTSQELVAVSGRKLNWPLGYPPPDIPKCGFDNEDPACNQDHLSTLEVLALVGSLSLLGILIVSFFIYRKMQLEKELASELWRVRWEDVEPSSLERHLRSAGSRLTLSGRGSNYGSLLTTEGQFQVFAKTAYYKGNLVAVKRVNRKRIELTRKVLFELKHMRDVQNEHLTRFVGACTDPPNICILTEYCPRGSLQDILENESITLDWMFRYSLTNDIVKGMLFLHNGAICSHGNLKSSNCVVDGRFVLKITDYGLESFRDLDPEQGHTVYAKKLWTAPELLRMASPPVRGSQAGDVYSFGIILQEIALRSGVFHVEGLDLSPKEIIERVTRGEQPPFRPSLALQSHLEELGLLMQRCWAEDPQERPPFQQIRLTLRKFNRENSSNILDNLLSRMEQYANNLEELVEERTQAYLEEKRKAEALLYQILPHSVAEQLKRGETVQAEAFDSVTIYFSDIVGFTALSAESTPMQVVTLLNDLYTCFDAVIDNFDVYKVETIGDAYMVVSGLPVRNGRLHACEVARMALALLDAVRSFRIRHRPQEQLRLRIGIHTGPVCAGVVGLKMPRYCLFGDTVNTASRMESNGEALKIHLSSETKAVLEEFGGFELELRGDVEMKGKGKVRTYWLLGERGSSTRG
NPR2 activator: GC-B (human) receptor activation; P20594; HEK293-GC-B cells, CNP EC30, cGMP TR-FRET; 0% at EC30 CNP, 100% saturating CNP; activation, % at 10 µM; 370,000 tested, 0.11% active; AID 1920062;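 active = activation at 10 µM reaching about 35% in either raw or pattern-adjusted values, limit read from the data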
HSF1 inh: HSF1 inhibition; activity change, negative = inhibition, % at 7.5 µM (by protocol); NIH3T3-HGL HSE-luciferase, MG132-induced, luminescence 8 h; active compounds read low; AID 2098; 300,000 tested, 0.77% active;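 active = more than half of replicate wells show activity change below -50%, luminescence cut by over half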;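 also: luciferase reports HSF-1 transcriptional activity via heat shock element; 0% = median of DMSO wells and -100% = zero luminescence signal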
aDG glyco act: alpha-DG glycosylation activation | 360,000 tested, 0.22% active | Pro5-aDG cells, alpha-DG glycosylation AlphaScreen (IIH6); 0% Pro5, 100% B10-LARGE cell signal | activation, % at 10 µM | AID 624168;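 active = activation of at least 8% versus controls, or a plate z-score of at least 8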;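 also: Pro5 are CHO cells carrying HIG-tagged alpha-DG that lacks glycosylation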
HSF1 activator: increases HSF-1 driven luciferase reporter signal. AID 504408. activation, % at 9 µM. 300,000 tested, 1.7% active. NIH3T3-HGL HSF-1 luciferase reporter, MG132, 8 h; 100% = twice DMSO control signal;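 active = mean replicate activation of at least 50% with a set share of replicates each reaching 50%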;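 also: 0% = median of the neutral control wells and 100% = twice that signal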
Dyrk1A ADPGlo: blocks rat Dyrk1A kinase activity; AID 504441; inhibition, % at 12.5 µM; ADP-Glo luminescence, NFATc1 peptide; 310,000 tested, 0.43% active; in the data active = inhibition above about 50%;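 also: plate controls were vehicle with enzyme for no effect and no enzyme for full effect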
* hit, by the source's call; ? = inconclusive; / = no result given. An excerpt weighted towards active compounds, which were near 2.5% of everything screened.

SMILES	NPR1 activator	NPR2 activator	HSF1 inh	aDG glyco act	HSF1 activator	Dyrk1A ADPGlo
N#Cc1nc(-c2cccs2)oc1NCc1ccc(Cl)cc1	14	5	16	0	63*	3
CC(C)(C)c1cnnn1-c1ccc(C=O)cc1	0	1	10	0	8	4
COC(=O)CCS(=O)(=O)c1nc(-c2ccccc2)cc(C(F)(F)F)n1	/	/	-94*	-1	-94	6
Cc1ccc(OCCn2cnc(Cl)c2Cl)cc1	-1	0	/	0	/	/
O=C(O)c1ccc(NC(=O)c2ccc(Cl)cc2)c(NC(=O)c2ccc(Cl)cc2)c1	-4	2	-1	0	-16	-9
COCCn1c(C)cc(C(=O)CSc2n[nH]c(N)n2)c1C	-2	-3	0	0	35	9
Cc1ccc(Cl)c2c1=NC(=O)C=2c1[nH]c(=S)[nH]c1O	-2	-8	58	0	126*	1
Cn1nnnc1SCC(=O)Nc1cc(C(C)(C)C)nn1-c1ccccc1	0	1	-5	0	2	23
CNC(=O)c1cccnc1Nc1cccc(C(F)(F)F)c1	2	-8	/	0	/	-3
Cc1ccc(NC(=O)c2oc3ccccc3c2C)nc1	-1	-7	35	0	56*	/
CCC(=O)Nc1cccc(NC(=S)NC(=O)c2ccccc2)c1	0	3	22	0	54*	-3
CN(CCCN1CCOCC1)C(=O)c1cc(COc2cccc(C(F)(F)F)c2)on1	3	1	-3	0	-15	-6
CCN(CC)C(=S)SCC(=O)c1ccc(F)cc1	13	-8	43	1	66*	-8
CCc1cccc(CC)c1NC(=O)/C(C#N)=C/c1ccccc1C(F)(F)F	0	-1	67	0	83*	0
O=S(=O)(NCCN1CCOCC1)c1ccc(Cl)c(Cl)c1	1	3	-11	0	-5	-4
Cc1cccn2c(=O)c3cc(C(=O)NCCc4ccccc4)sc3nc12	-8	-6	3	0	19	2
COc1ccc(Nc2c(-c3ccc(OC)cc3)nc3cnccn23)cc1	50*	49*	-13	0	-22	6
CCCOC(=O)CSc1nnc(-c2ccc(Cl)cc2Cl)o1	63*	-4	-11	0	-14	-7
CCC[C@@H](CN1CCC[C@H]1CN1C(N)=NC[C@@H]1Cc1ccccc1)N1C[C@@H]([C@H](C)CC)N(CCCC2CCCC2)C1=N	/	/	/	1	/	4
Cc1ccc(NC(=O)c2cc(NC(=O)c3ccco3)ccc2N2CCCCC2)cc1	22	15	1	0	7	0
COc1cccc(CN(C)C(=O)c2cc(COc3ccc4ncccc4c3)on2)c1	-2	-7	-5	13*	3	-2
Cn1c(=O)c(/C=C/c2ccc(F)cc2)nc2ccccc21	1	-3	46	0	60*	0
COC(=O)CCC(=O)NNC(=O)c1cccc(Br)c1	3	-3	-67*	0	-73	-4
CCOc1cc(N2CCOCC2)c(OCC)cc1NC(=O)COc1ncnc2ccccc12	12	17	0	0	11	-3
CC(=NNC(=O)c1ccncc1)c1ccc2ccccc2c1O	3	4	/	1	/	-1
SMILES	NPR1 activator	NPR2 activator	HSF1 inh	aDG glyco act	HSF1 activator	Dyrk1A ADPGlo
COc1ccc(OC)c2sc(N(CCCN(C)C)C(=O)c3ccc(S(=O)(=O)N4CCc5ccccc5C4)cc3)nc12	/	/	-69*	/	-69	/
CC1CC(C)CN(C(=O)COc2cccnc2[N+](=O)[O-])C1 (stereo unspecified)	-1	-5	/	0	/	/
N#CCc1c(C#N)c(N)nc(N2CCN(C=O)CC2)c1C#N	6	3	0	0	-1	13
COc1ccc2c(c1)c(C(=O)CN1CCCCC1)c(C)n2C	-2	-4	32	0	72*	4
COc1ccc(-c2cc(=O)oc3cc(OCC(=O)Nc4ccc(CCO)cc4)ccc23)cc1	3	2	-8	1	-3	-6
CCCOc1ccc(/C=c2\sc3ncnn3c2=O)cc1	69*	-2	-2	0	1	0
COc1cc(-c2c(-c3ccc4c(c3)OCO4)noc2-c2ccsc2)ccc1F	-1	10	8	0	1	-1
CC(=O)Nc1ccc(NC(=O)c2nc(S(=O)(=O)Cc3cccc(C)c3)ncc2Cl)cc1	14	11	?	0	-40	/
O=C(Nc1nc2c(F)cc(F)cc2s1)C1CCN(C(=O)c2ccc(F)cc2)CC1	68*	-7	10	0	27	18
CCN(Cc1ccccc1)S(=O)(=O)c1ccc(F)cc1	4	-6	-62*	0	-67	1
CCOC(=O)c1cc(CC)sc1/N=C/C1=C(O)CCCC1=O	3	1	-54*	0	-67	-3
Cc1cc(NC(=S)NC(=O)/C=C/c2ccc(S(=O)(=O)N3CCOCC3)cc2)ccc1Br	-4	-2	85	0	100*	-47
O=C(O)c1cccc(NC(=S)NC(=O)c2ccc3ccccc3c2)c1	-6	0	-71*	0	-75	46
COc1ccc(N=Cc2c(O)[nH]c3ccccc23)cc1	-7	-8	40	0	63*	3
O=C(CCl)N1N=C(c2ccco2)CC1c1cccs1 (stereo unspecified)	/	/	29	0	55*	-2
CCC(=O)NNC(=O)CSc1nnc(-c2ccccc2)c(-c2ccccc2)n1	3	4	-74*	0	-78	-4
CNc1cc(C)c(C#N)c2nc3ccccc3n12	4	-3	-1	0	4	21
C=C(C)CSc1nc2ncccc2[nH]1	0	0	-4	0	-3	5
C/C(CC(=O)Nc1ccc2ccccc2c1)=N\NC(=O)c1ccc(O)c(O)c1	-3	0	14	0	55*	12
N#CC1(C#N)COC23CCCCC2C1(C#N)C(=N)O3 (stereo unspecified)	4	2	-70*	0	-76	2
CCCCN(C(=O)COc1ccc(C)cc1OC)c1c(N)n(CCC)c(=O)[nH]c1=O	1	0	-69*	0	-77	-2
CC(=O)c1c(N2CCN(CCO)CC2)nc(=S)n(-c2ccccc2)c1C	1	-3	-64*	0	-72	-2
CCOC(=O)CNC(=O)c1cc(-c2ccccn2)nc2c(C)c(Cl)ccc12	2	-4	5	0	15	-4
COc1ccc(OC)c(C2=NS(=O)(=O)N(C)C(C(=O)NCc3cccs3)=C2)c1	2	0	3	0	18	/
O=C(CSc1nnc(-c2ccccc2)o1)Nc1ccccc1F	0	3	4	0	17	-7
CCOc1cc(N2CCOCC2)c(OCC)cc1NC(=O)Cn1cnc2c(=O)n(C)c(=O)n(C)c21	0	1	7	0	16	-2
